# Hit rate of the full screen: of about 290,000 compounds, about 27,000 (9.3%) were called active. What follows is part of a selection rich in actives, with near analogues and random picks from the rest. A number with no mark means an inactive call. Cut-off read from the data, not from the text of the source: active = inhibition mostly above about 28% (no sharp cut-off); inactive = mostly below about 43%.
# Test: A qHTS for Small Molecule Inhibitors of Shiga Toxin; note: 0% is about no effect
# Details: Vero cells, Shiga toxin protein synthesis inhibition reporter; at 38.7 µM, stronger effect = higher value
row,Structure (SMILES),inhibition
1,O=C(c1ccco1)N1CCN(c2cccc(Cl)c2)CC1,24.3% (active)
2,CCc1ccc2[nH]c(=O)c(Cc3ccccc3)c(O)c2c1,-8.55%
3,CN(C)Cc1c(C#N)c2ccccc2n1C,-25%
4,O=C(CSCc1ccc(Cl)cc1)N1CCCCC1,91.4% (active)
5,CCc1ccc(Oc2coc3cc(O)ccc3c2=O)cc1,57.1% (active)
6,COc1ccc(S(=O)(=O)NCCc2cc3ccc(C)c(C)c3[nH]c2=O)cc1,1.8%
7,O=C(Oc1cccc(C(=S)N2CCOCC2)c1)c1cccc(Cl)c1,-28.3%
8,COc1cc2ccccc2cc1C(=O)Nc1ccc(N2CCOCC2)cc1,18.7%
9,CCOC(=O)c1c(C)[nH]c(C(=O)COc2ccc3c(c2)OCO3)c1C,17.2%
10,Cn1nccc1NS(=O)(=O)c1ccc(F)cc1,160% (active)
11,CCCn1nc(NS(=O)(=O)c2ccc(F)cc2)c2cc3ccccc3nc21,-7.87%
12,O=C(OCC(=O)c1c[nH]c2ccccc12)c1cccc(O)c1,69.8% (active)
13,O=C(CN1CCCC1)Nc1sc2c(c1C(=O)Nc1ccccc1)CCCC2,-10.4%
14,COc1ccc(S(=O)(=O)NCCOc2ccccc2)cc1F,21%
15,O=C(C1CC(=O)N(C2CCCCC2)C1)N1CCN(c2ccccc2)CC1 (stereo unspecified),27.8%
16,CC(=O)OC(C(=O)NCCc1ccccc1)c1cccnc1 (stereo unspecified),-5.15%
17,Cc1ccc(OCC(=O)Nn2cnc3ccccc32)cc1,-4.5%
18,COc1cc(SC)ccc1C(=O)N(Cc1ccccc1)c1ccccc1,-14.7%
19,COc1ccc(NC(=S)N2CCC(NC(=O)c3cccc(F)c3)CC2)cc1,-12.4%
20,COc1ccc(CN2CCCC(C(=O)c3ccc(Cl)cc3)C2)cc1Cn1cncn1 (stereo unspecified),-2.03%
21,COc1ccc(CC(=O)N/N=C(\C)c2ccccn2)cc1,-0.965%

row,Structure (SMILES),inhibition
1,COc1cccc(C(=O)Nc2nc3ccc(S(C)(=O)=O)cc3s2)c1,92.7% (active)
2,O=C(NC(=O)N1CCOCC1)c1ccccc1,6.72%
3,COc1ccccc1CNS(=O)(=O)CC12CCC(CC1=O)C2(C)C (stereo unspecified),-4.21%
4,Cc1ccnc(NS(=O)(=O)c2ccc(NC(=O)c3oc4ccc(F)cc4c3C)cc2)n1,-7.64%
5,Cc1cnc(NC(=O)CSc2nnc(-c3ccccc3)n2Cc2ccccc2)s1,-7.47%
6,CCc1ccc(NC(=O)Cn2nnc(C(=O)NCc3ccc(OC)cc3)c2N)cc1,6.32%
7,O=C(c1ccc(Cn2cc([N+](=O)[O-])cn2)o1)N1CCCC1,-5.81%
8,CCN(CC)c1ccc2cc(C(N)=O)/c(=N\NC(=O)c3ccncc3)oc2c1,24.7%
9,COc1ccc(Cc2nnc(SCC(=O)Nc3ccc(C)c(C)c3)o2)cc1OC,-3.66%
10,O=C(Nc1cccnc1)c1cc([N+](=O)[O-])ccc1Cl,-2.48%
11,Cc1cccc(C(=O)N2CCN(S(=O)(=O)N3CCCCC3)CC2)c1,12.6%
12,O=C(Cc1ccccc1)N1CCN(S(=O)(=O)c2ccc([N+](=O)[O-])cc2)CC1,-23.6%
13,Cn1sc(=O)c2cc(S(=O)(=O)NC3CC3)ccc21,-7.9%
14,Cc1cc(NC(=O)Nc2ccccc2)n(-c2ccccc2)n1,34.6%
15,Cc1ccc(NC(=O)CN(C)C(=O)c2ccc(Br)o2)cc1,24.8%
16,COc1ccc(-c2cc(C(=O)NC(C(=O)O)C(C)C)c(C)o2)cc1OC (stereo unspecified),46.9%
17,CCc1ccc2nc3sc(C(=O)Nc4nnc(CC)s4)c(N)c3cc2c1,48.9% (active)
18,CCn1ccnc1CNC(=O)CC1C(=O)NCCN1CCCc1ccccc1 (stereo unspecified),12.9%
19,C/C(=N\NC(=O)CNC(=O)C(c1ccccc1)c1ccccc1)c1ccc(C)cc1,-1.4%
20,Cc1ccc(OCCOc2cccc(/C=N/NC(N)=O)c2)cc1,56.6% (active)
21,Cc1ccc(CNC(=O)C(=O)c2cn(CC(=O)N3CCCC3)c3ccccc23)cc1,35.1% (active)

row,Structure (SMILES),inhibition
1,Cc1ccc(S(=O)(=O)Nc2nc3ccccc3s2)cc1[N+](=O)[O-],-15.3%
2,Cn1cccc1/C=N/NC(=O)CNc1cccc2ccccc12,6.61%
3,N#Cc1nc(COc2ccc(-c3ccccc3)cc2)oc1NCc1cccnc1,56.8%
4,CCc1ccc(Oc2coc3cc(OC(=O)c4cc5ccccc5oc4=O)ccc3c2=O)cc1,22.7%
5,CCc1ccc(NC(=O)C(C)OC(=O)/C=C/c2cccc([N+](=O)[O-])c2)cc1 (stereo unspecified),15.5%
6,Cc1nn(CC(=O)Nc2ccc3c(c2)nc(CN2CCCCC2)n3C)c(=O)c2ccccc12,-8.7%
7,CCOc1ccc(CN2CCC(n3nccc3NC(=O)C3CC3)CC2)cc1CO,-3.78%
8,CN(CCC(=O)Nc1cc(S(=O)(=O)N(C)C)ccc1Cl)CC(=O)Nc1ccc(F)cc1,1.75%
9,COC(=O)c1ccc(NC(=O)CSc2nc(N)c(NC(=O)c3ccc(Br)o3)c(=O)[nH]2)cc1,-12.8%
10,CC(Sc1nnc(CNC(=O)c2ccccc2F)n1C)C(=O)Nc1nccs1 (stereo unspecified),-6.1%
11,COc1ccc(C(C(=O)NCC2CCCO2)N(C(=O)Cn2nnc3ccccc32)c2ccc(NC(C)=O)cc2)cc1OC (stereo unspecified),-9.93%
12,Cc1cc(NC(=O)Nc2ccccc2[N+](=O)[O-])no1,28.7%
13,C/C(=N\NC(=O)c1cc(-c2ccc(O)cc2)nc2ccccc12)c1cccnc1,6.02%
14,CN(Cc1ccccc1)C(=O)COc1ccccc1,60.6% (active)
15,COc1ccc(N2CC(C(=O)NCCS(=O)(=O)N3CCN(c4ccccc4)CC3)CC2=O)cc1 (stereo unspecified),-3.67%
16,Oc1ccc(Cl)cc1C1C=C(c2ccc3c(c2)OCO3)NC(c2c(F)cccc2Cl)N1 (stereo unspecified),68.7% (active)
17,COCc1cc(=O)n2[nH]c(C)c(-c3ccccc3)c2n1,8.24%
18,CCCOc1ccc(N/C=C/C(=O)C(C)(C)C)cc1,49% (active)
19,CSc1cccc(NC(=O)C2CCCN2S(=O)(=O)c2ccc3c(c2)CCC(=O)N3)c1 (stereo unspecified),25.9% (active)

# — PubChem BioAssay AID2315 (National Center for Advancing Translational Sciences (NCATS), 2010)
